Only some compounds are listed: those with a hit (about 2.2% of all), similar ones and a draw of the others.
GLP1R ag – agonists of human GLP-1 receptor; P43220; HEK293 GLP-1R CRE-luciferase, luminescence, 4-6 h; cells express a hypersensitive GLP-1R form; Potency, µM (titrated, usually from 45.6 µM), most hits filed as activators; 380,000 compounds, 0.007% hits; AID 624172
Target sequence (P43220 whole entry, looked up): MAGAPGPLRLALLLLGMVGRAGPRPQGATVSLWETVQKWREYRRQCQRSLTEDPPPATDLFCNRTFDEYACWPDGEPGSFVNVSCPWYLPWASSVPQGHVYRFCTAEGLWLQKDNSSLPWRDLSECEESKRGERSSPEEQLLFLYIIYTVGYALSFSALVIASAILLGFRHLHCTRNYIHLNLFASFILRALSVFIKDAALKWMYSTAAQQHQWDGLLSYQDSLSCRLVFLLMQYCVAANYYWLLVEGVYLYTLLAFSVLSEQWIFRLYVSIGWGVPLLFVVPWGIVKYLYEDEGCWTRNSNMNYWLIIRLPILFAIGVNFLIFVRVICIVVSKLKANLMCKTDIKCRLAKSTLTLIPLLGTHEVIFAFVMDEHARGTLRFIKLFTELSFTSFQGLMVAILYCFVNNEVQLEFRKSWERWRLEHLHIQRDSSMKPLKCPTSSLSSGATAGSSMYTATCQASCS
CCT modulator – modulators of cytosolic chaperonin (CCT/TRiC) activity; activity change, % (test concentration not listed), hits read low; 360,000 compounds, 0.3% hits; purified chaperonin ATPase assay, HTRF ADP detection, 30 min; AID 651819; in the data active = activity change below about -30%
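TRiC (40 or 20 nM final, by batch activity) in 30 mM Tris pH 7.4, 100 mM KCl, 5 mM MgCl2, 1 mM DTT was treated with compound at 76 uM single dose, then 10 uM ATP, 30 min at 37 °C. ADP was read by HTRF Transcreener.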
HEK293 tox – cytotoxic in the GLP-1 receptor inverse agonist counter-screen; 410,000 compounds, 0.13% hits; Potency, µM (titrated, usually from 38.3 µM), usual class: inhibitors; HEK293 cAMP-luciferase reporter cells, luminescence, 24 h;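 also: loss of luciferase light is scored as toxicity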
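Quantitative HTS format, 1536 wells, 200 cells/uL seeded. Compounds: 23 nL, 24 h, 37 °C. Detection: luciferase reagent, luminescence at 12 min RT; decreased signal taken as cytotoxic.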
GLP1R inv ag – inverse agonists of human GLP-1 receptor; HEK293 GLP-1R CRE-luciferase, luminescence, 24 h; GLP-1R form is constitutively active; 410,000 compounds, 1.6% hits; Potency, µM (titrated, usually from 38.3 µM), hits mostly inhibitors; P43220; also: nearly all actives have a fitted effect of over 55% in size
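qHTS in 1536-well format: reporter HEK293 cells expressing constitutive GLP-1R activity in DMEM + 10% Nu serum, 24 hr with compounds at 37 deg C, luminescence read after 12 min with detection reagent.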
uPA surface inh – blocks generation of uPA at the cell surface. cell surface uPA generation assay, qHTS. Potency, µM (series often up to 38.3 µM), usual class: inhibitors. 330,000 compounds, 0.31% hits. AID 540303; active = well fitted inhibition curve with a large enough effect; inconclusive = small, poorly fitted or top-dose-only effect; inactive = no such curve, though single readings can be large or run the other way; tested in mouse RAW 264.7 cells; also: nearly all actives have a fitted effect of over 55% in size
MmCpn inh – inhibitors of Methanococcus maripaludis chaperonin TRiC (MmCpn); AID 504842; 330,000 compounds, 0.031% hits; purified Mm-Cpn ATPase, ADP Transcreener TR-FRET; Potency, µM (highest dose often 76.9 µM), hits mostly inhibitors; also: nearly all actives have a fitted effect of over 80% in size
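ATPase turnover read by TR-FRET ADP competition (Eu cryptate antibody/ADP-d2, 665/590 nm): 10uM ATP final, 25nM Mm-CPN final, 30 min 37degC after 10-min compound preincubation, pH 7.4 Tris/KCl/MgCl2/DTT buffer.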
Each line names hits and unclear results; the compound was inactive in the other large screens; ! = not active in a repeat. Unless noted, calls follow the shape of the dose curve; as a rule, active = well fitted curve in the direction sought with a large enough effect; inconclusive = small, poorly fitted or top-dose-only effect, or another doubt; inactive = no such curve, though single readings can be large; an effect the other way counts as inactive or inconclusive.

O=S(=O)(O)c1cccc2c(N=Nc3ccc(O)c4ncccc34)cccc12	HEK293 tox 11.2µM
CCOc1ccc(/C=C2\SC(=S)N(CCCC(=O)NCCCN3CCOCC3)C2=O)cc1	CCT modulator -38, HEK293 tox inconclusive, GLP1R inv ag inconclusive
CCc1ccccc1N(CC)C(=O)c1cc2c(s1)-c1ccccc1OC2	GLP1R inv ag 10µM (no result: CCT modulator, uPA surface inh, MmCpn inh)
CCCCN(C)CCNC(=S)Nc1ccc2nc(N3CCN(CC)CC3)cc(C)c2c1	HEK293 tox 5µM, GLP1R inv ag 1.1µM
CC[C@H](C)[C@@H](CN[C@H](CCCCNC)CNC)NCC1CCCC1	none
C[C@H]1[C@@H](OC(=O)CCC(=O)O)OC2OC3(C)CC[C@H]4[C@H](C)CC[C@@H]1[C@@]24OO3 (some centres undefined)	none (no result: CCT modulator, HEK293 tox, GLP1R inv ag, uPA surface inh, MmCpn inh)
COc1cc(OC)c(OC)cc1/C=C1\CC(C)C/C(=C\c2cc(OC)c(OC)cc2OC)C1=O (centres undefined)	GLP1R inv ag inconclusive, uPA surface inh 8.91µM
CCCCN(CCCNC(=O)c1ccc2c(c1)NC(=O)CN2C)c1ccccc1	GLP1R inv ag 2.8µM (no result: uPA surface inh, MmCpn inh)
Cc1cccc(C)c1NS(=O)(=O)c1c(C)[nH]c(=O)[nH]c1=O	CCT modulator -37
N#C/C(=C1/SC[C@@H](c2ccc(Cl)cc2Cl)S1)n1ccnc1	none (no result: CCT modulator, HEK293 tox, GLP1R inv ag, uPA surface inh, MmCpn inh)
O=C1CC(N(CCc2ccccc2)C(=S)Nc2ccccc2)C(=O)N1c1ccc(Br)cc1 (centres undefined)	HEK293 tox inconclusive, GLP1R inv ag inconclusive
CC(C)(C)c1cc(C(=S)N2CCCC2)cc(C(C)(C)C)c1O	GLP1R inv ag 8.9µM
CCN1CCN(CCC(=O)Nc2cc(C)ccc2C)CC1	none
CN(C)c1ccc(C(=O)NCc2ccc3c(c2)CCN3C(=O)c2ccccc2)cc1	none (no result: GLP1R ag, CCT modulator, uPA surface inh, MmCpn inh)
O=S(=O)(c1ccc(OCC2CO2)cc1)c1ccc(OCC2CO2)cc1 (centres undefined)	HEK293 tox inconclusive, GLP1R inv ag 10µM, uPA surface inh 5.6µM
O=C(Nc1ccc(Br)cc1)C1CC(c2c(F)cccc2Cl)=NO1 (centres undefined)	GLP1R inv ag inconclusive
CCCCN(CCCNC(=O)CN1N=C(c2ccccc2)CCC1=O)c1ccccc1	GLP1R inv ag 10µM (no result: GLP1R ag, CCT modulator, uPA surface inh, MmCpn inh)
COc1nccnc1NS(=O)(=O)c1ccc(NC(=S)NC(=O)c2ccc(F)cc2)cc1	none
CCOC(=O)c1c(NC(=O)C2COc3ccccc3O2)sc2c1CC(C)(C)NC2(C)C (centres undefined)	GLP1R inv ag 3.2µM
CCOC(=O)c1c(C)[nH]c(N=Nc2ccccc2)c1C	HEK293 tox inconclusive, GLP1R inv ag 10µM
CC1=Nc2cc(C(=O)NC3CCCC3)ccc2Sc2ccc(Cl)cc21	HEK293 tox inconclusive, GLP1R inv ag 1.58µM (no result: GLP1R ag, CCT modulator, uPA surface inh, MmCpn inh)
COc1ccc(C(=O)C2CCCN(Cc3cc(C)c(O)c(C)c3)C2)c(OC)c1 (centres undefined)	GLP1R inv ag 4.5µM
COc1ccc(C2c3ccc4ccccc4c3Oc3ncn(CCCN(C)C)c(=N)c32)cc1 (centres undefined)	HEK293 tox inconclusive, GLP1R inv ag 4.5µM
Cc1ccc(N2C(=O)CC(N(CCc3ccccc3)C(=S)Nc3ccc(N(C)C)cc3)C2=O)cc1 (centres undefined)	GLP1R inv ag 3.98µM
CC1CCCC(C)N1CCCNC(=O)c1cc2c(s1)-c1ccccc1OC2 (centres undefined)	GLP1R inv ag 2µM, uPA surface inh inconclusive
COCCN(C(=O)c1ccccc1F)c1nc(-c2ccc(OC)cc2)cs1	GLP1R inv ag 10µM
CCCCNc1c2c3c(cccc3n(C)c1=O)C(=O)c1ccccc1-2	none
COc1cc2ccccc2cc1C(=O)N/N=C/c1ccc2c(c1)OCO2	HEK293 tox inconclusive, GLP1R inv ag 6.3µM, uPA surface inh inconclusive
CCOC(=O)c1c(NC(=O)CSc2nnnn2-c2ccccc2)sc2c1CC(C)(C)NC2(C)C	HEK293 tox inconclusive, GLP1R inv ag inconclusive
CC1CN(C(=O)CCC(=O)NCc2ccc(F)cc2)c2cc(Cl)ccc2O1 (centres undefined)	none (no result: GLP1R ag, CCT modulator, uPA surface inh, MmCpn inh)
CCN(CC(=O)NCc1ccc(Cl)cc1)C(=O)CSc1ccc(Br)cc1	GLP1R inv ag 6.3µM
CCN(C(=O)Cn1c(=O)oc2cc(S(=O)(=O)N3CCCCCC3)ccc21)c1cccc(C)c1	none (no result: GLP1R ag, CCT modulator, uPA surface inh, MmCpn inh)
COc1cccc(CC(=O)NC2CCCN(Cc3ccc(Cl)cc3)C2)c1 (centres undefined)	GLP1R inv ag inconclusive
Cc1c(N2C(=O)/C(=C/c3ccccc3)SC2=S)c(=O)n(-c2ccccc2)n1C	GLP1R inv ag inconclusive
O=C(c1cn(-c2ccccc2)nc1-c1cccs1)N(CCO)Cc1ccccc1	GLP1R inv ag 11µM
C=CCC1(CC=C)CCCN1C(=O)c1cc(COc2ccc(F)c(F)c2)on1	GLP1R inv ag 2.82µM
CC(C)c1ccc(/C=C2\SC(=S)N(CCC(=O)NCCCn3ccnc3)C2=O)cc1	HEK293 tox inconclusive, GLP1R inv ag 2.5µM
COc1ccccc1CCNC(=O)C(=O)NCC(c1ccco1)S(=O)(=O)c1ccccc1 (centres undefined)	none (no result: GLP1R ag, CCT modulator, uPA surface inh, MmCpn inh)
O=C1CN(C(=O)c2ccc(Br)o2)C(c2ccc(F)cc2)c2cc(Cl)ccc2N1 (centres undefined)	GLP1R inv ag 3.55µM
CN1c2ccccc2-c2nc(SCC(=O)Nc3ccccc3)ncc2S1(=O)=O	none (no result: GLP1R ag, CCT modulator, uPA surface inh, MmCpn inh)
COc1ccc(N2C(=O)CS/C2=N\C(=S)Nc2ccccc2)cc1	HEK293 tox inconclusive, GLP1R inv ag 12.6µM
CCOc1ncccc1C(=O)OCc1ccc(C(=O)OC)cc1	GLP1R ag 11µM, HEK293 tox inconclusive
CCc1nn(CC(=O)N2CCN(c3cccc(C)c3)C(C)C2)c(=O)c2cc3sccc3n12 (centres undefined)	none (no result: GLP1R ag, CCT modulator, uPA surface inh, MmCpn inh)
CCN(CC)CCSc1nc2c([nH]1)c(=S)n(C)c(=O)n2C	HEK293 tox 5.6µM, GLP1R inv ag inconclusive (no result: MmCpn inh)
CCOC(=O)c1sc(=S)n(Cc2ccccc2)c1C	GLP1R inv ag 8.9µM
Fc1ccccc1NC(=S)N/N=C/c1ccccc1Br	HEK293 tox 5.6µM, GLP1R inv ag inconclusive (no result: uPA surface inh)
C=CCN(Cc1cc(OC)ccc1OC)C(=O)c1cc2ccc(OC)cc2[nH]1	GLP1R inv ag 11.2µM, uPA surface inh inconclusive
COc1ccc2c(c1)c1c(c(=O)n(-c3cc(Cl)ccc3C)c(=O)n1Cc1ccc(F)cc1)n2C	none (no result: CCT modulator, uPA surface inh, MmCpn inh)
CCOC(=O)c1c(C)[nH]c(N=Nc2ccc(C)cc2)c1C	HEK293 tox inconclusive, GLP1R inv ag inconclusive
CCCNC(=O)C1(C)CCCN(Cc2ccccc2Cl)C1 (centres undefined)	none (no result: uPA surface inh, MmCpn inh)

Bioassay records (PubChem)
